Laboratory results from PubChem BioAssay (NCATS).
Inconclusive results are not listed. The source made the active and inactive calls. Unless noted, how the calls were made is not given here.

How the values were obtained:
[1] = qHTS profiling of the MIPE4 collection as inhibitors of Plasmodium falciparum (3D7) proliferation (AID 743344);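 further: scaled between DMSO vehicle wells and 0.29 µM artemisinin as full inhibition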; conditions: P. falciparum 3D7 in erythrocytes, SYBR Green DNA fluorescence, 72 h; at 28.5 µM unless noted
How it was run: (§1)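 Parasite DNA was quantified by SYBR Green I fluorescence (ex 485, em 535 nm) after overnight lysis in saponin/Triton buffer at room temperature. Cultures at 0.3% parasitemia and 2.5% hematocrit were first exposed to compound for 72 h at 37 C; signals were normalised to artemisinin (0.29 uM) and vehicle wells.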

[2] = qHTS profiling of the MIPE4 collection as inhibitors of Plasmodium falciparum (DD2) proliferation (AID 743345); conditions: P. falciparum Dd2 in erythrocytes, SYBR Green DNA, 72 h; at 28.5 µM unless noted
How it was run: as §1

[3] = qHTS profiling of the MIPE4 collection as inhibitors of Plasmodium falciparum (HB3) proliferation (AID 743347);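 further: plate controls were DMSO vehicle wells for no effect and artemisinin wells for full effect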; conditions: P. falciparum HB3 in erythrocytes, SYBR Green DNA, 72 h; at 28.5 µM unless noted
How it was run: as §1

[4] = High-throughput drug toxicity screening in the BPDCN cell line Gen2.2 (AID 1224824); conditions: Gen2.2 BPDCN cells; at 45.8 µM (top of the series) unless noted;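 further: cells exposed to compounds for 48 h before reading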
How it was run: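 Gen2.2 cells, 500 per well in phenol red-free RPMI with 10% FBS, exposed to compounds 48 h at 37 C, 5% CO2; viability by CellTiter-Glo luminescence. Percent activity scaled to DMSO (100%) and 9.2 uM bortezomib final (0%).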

[5] = High-throughput drug toxicity screening in the BPDCN cell line Cal-1 (AID 1224825); conditions: Cal-1 BPDCN cell viability, qHTS; at 45.8 µM (top of the series) unless noted
How it was run: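 CellTiter-Glo luminescence after 48 h compound exposure; percent activity scaled with DMSO as 100% and bortezomib (9.2 uM final) as 0%. Cal-1 cells seeded at 500/well in RPMI, 10% FBS, no phenol red.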

[6] = qHTS assay for measurement of the activity of small molecule inhibitors on Zika virus induced Caspase-3 activity in human iPSC derived neural progenitor cells (hNPCs) (AID 1224857; active means well fitted inhibition curve with a large enough effect; further: % of control where 0% means no effect; nearly all actives have a fitted effect of over 65% in size)
How it was run: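 Caspase-3/7 induction by a 6-hour ZIKV infection was quantified with a luminescent Caspase-Glo 3/7 reagent incubated 30 minutes at room temperature. Compounds were preincubated with hNPCs for 1 hour; inhibition was calculated against uninfected and infected control wells.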

[7] = qHTS assay for measurement of the activity of small molecule inhibitors on Zika virus induced Caspase-3 activity in human astrocytoma cells (AID 1224859; active means well fitted inhibition curve with a large enough effect;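 further: plate controls were ZIKV-infected untreated cells for no effect and uninfected cells for full effect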)
How it was run: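 In SNB-19 cells plated at 250 cells/well and grown 16-20 h, compounds were applied 1 h before ZIKV (2 FFU/cell). Six hours later caspase-3/7 luminescence was recorded.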

[8] = qHTS Screen of the MIPE 4.0 Collection Against Ewings Sarcoma (RDES) (AID 1259252; active means well fitted inhibition curve with a large enough effect; further: nearly all actives have a fitted effect of over 35% in size; further: potency means the concentration at half of the fitted maximal effect)
How it was run: (§2)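 Viability screen: 48 h incubation at 37C, 95% humidity, 5% CO2 with serially titrated compound, followed by CellTiter-Glo readout.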

[9] = qHTS Screen of the MIPE 4.0 Collection Against Ewings Sarcoma (TC71) (AID 1259253; active means well fitted inhibition curve with a large enough effect; further: nearly all actives have a fitted effect of over 40% in size; further: potency means the concentration at half of the fitted maximal effect)
How it was run: as §2

[10] = qHTS Screen of the MIPE 4.0 Collection Against Ewings Sarcoma (EW8) (AID 1259255; active means well fitted inhibition curve with a large enough effect; further: nearly all actives have a fitted effect of over 35% in size; further: potency means the concentration at half of the fitted maximal effect;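 on viability: 100% = DMSO-treated cells and 0% = medium-only wells without cells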)
How it was run: as §2

[11] = qHTS profiling of the MIPE4 collection as inhibitors of Plasmodium falciparum (DD2) proliferation (Rep 2) (AID 743346); conditions: P. falciparum Dd2 in erythrocytes, SYBR Green DNA, 72 h; at 28.5 µM unless noted
How it was run: as §1

| Structure (SMILES) | parasite growth, % of DMSO control [1] [%] | parasite growth remaining, % of DMSO control (lower = more inhibition) [2] [%] | growth, % of control [3] [%] | cell viability, % of control (lower = more cytotoxic) [4] [%] | viability (% of control) [5] [%] | Potency [6] | Potency [7] | Potency [8] | Potency [9] | Potency [10] | parasite growth, % of control (lower = inhibition) [11] [%] |
| --- | --- | --- | --- | --- | --- | --- | --- | --- | --- | --- | --- |
| CN1C(C(=O)Nc2ccccn2)=C(O)c2sc(Cl)cc2S1(=O)=O | 64.4 | 86.4 | 69.3 | 59.6 | 71.2 | inactive | inactive | 3.32 µM (active) | 3.72 µM (active) | 20.9 µM (active) | – |
| CCOC(=O)N1CCN([N+]([O-])=NOc2ccc([N+](=O)[O-])cc2[N+](=O)[O-])CC1 | 67.7 | 83 | 60.8 | 17.4 | 13.5 | inactive | inactive | 16.6 µM (active) | 10.5 µM (active) | 3.32 µM (active) | 70.7 |
| CC(C)(C)[N+]([O-])=Cc1ccc(S(=O)(=O)O)cc1S(=O)(=O)O | 102 | 92.1 | 63 | 133 | 111 | inactive | inactive | inactive | inactive | inactive | 85.8 |
| C[C@@H]1[C@H](C)CC[C@]2(C(=O)O)CC[C@]3(C)C(=CC[C@@H]4[C@@]5(C)C[C@@H](O)[C@H](O)[C@@](C)(CO)[C@H]5CC[C@]43C)[C@@H]12 | 68.7 | 90.5 | 43.6 | 106 | 122 | inactive | inactive | inactive | inactive | inactive | 52.5 |
| CCS(=O)(=O)Nc1ccc2[nH]c(O)c(C(=Nc3ccc(CN4CCCCC4)cc3)c3ccccc3)c2c1 | 6.54 | 7.14 | 4.28 | 2.51 | 7.15 | inactive | inactive | 0.662 µM (active) | 0.132 µM (active) | 0.0833 µM (active) | 13.8 |
| CCOC(=O)[C@@H](N)Cc1ccc(-c2cc(O[C@H](c3ccc(Cl)cc3-n3ccc(C)n3)C(F)(F)F)nc(N)n2)cc1 | 5.93 | 28.1 | 15.8 | 10.1 | 16.2 | inactive | inactive | 26.4 µM (active) | 23.5 µM (active) | 26.4 µM (active) | – |
| N[C@H]1CN(c2c(F)cc3c(=O)c(C(=O)O)cn(C4C[C@@H]4F)c3c2Cl)CC12CC2 (some centres not stated) | 20.3 | 24.5 | 10 | 92.2 | 92.9 | inactive | inactive | inactive | inactive | inactive | – |
| COC(=O)[C@@H]1CC2=CC(=O)CC[C@]2(C)[C@@]23O[C@@H]2C[C@@]2(C)[C@H](CC[C@@]24CCC(=O)O4)[C@@H]13 | 74.7 | 87.1 | 49.1 | 132 | 108 | inactive | inactive | inactive | inactive | inactive | 61.4 |
| NC(=O)Nc1cc(-c2ccc(CN3CCOCC3)cc2)sc1C(N)=O | 27.3 | 46.5 | 33.4 | 26.1 | 6.64 | inactive | inactive | 4.69 µM (active) | 0.332 µM (active) | 0.0935 µM (active) | 33 |
| CC(C)(O)[C@H]1CC[C@@](C)([C@H]2[C@@H](O)C[C@@]3(C)[C@@H]4C[C@H](O[C@@H]5O[C@H](CO)[C@@H](O)[C@H](O)[C@@H]5O)[C@H]5C(C)(C)[C@@H](O[C@@H]6OC[C@@H](O)[C@H](O)[C@@H]6O)CC[C@@]56C[C@@]46CC[C@]23C)O1 | 90.6 | 135 | 81.9 | 1050 | 112 | inactive | inactive | 10.5 µM (active) | 8.33 µM (active) | inactive | – |
| C#C[C@]1(O)CC[C@@H]2[C@@H]3CCc4cc(O)ccc4[C@H]3CC[C@@]21C | 75.9 | 90.7 | 89.8 | 67.3 | 11.2 | inactive | inactive | 18.7 µM (active) | 16.6 µM (active) | 20.9 µM (active) | 54.7 |
| CCc1cnn2c(NCc3ccc[n+]([O-])c3)cc(N3CCCC[C@@H]3CCO)nc12 | 14.9 | 14 | 8.08 | 4.38 | 3.16 | inactive | inactive | 0.0418 µM (active) | 0.0264 µM (active) | 0.0235 µM (active) | – |
| Cc1cnn(C)c1C(=O)Nc1cc(Nc2ccc3c(C=Cc4ccccn4)n[nH]c3c2)ccc1F | 4.63 | 12.8 | 6.36 | 97.2 | 10.9 | inactive | inactive | 26.4 µM (active) | 16.6 µM (active) | 18.7 µM (active) | 19.1 |
| C[C@H](NCc1ccc2c(c1)nc(NC(=O)c1ccc(-c3cn[nH]c3)s1)n2CCc1ccccc1)C(C)(C)C | 5.07 | 4.87 | 10.1 | 9.44 | 2.31 | inactive | inactive | 2.35 µM (active) | 1.48 µM (active) | 2.09 µM (active) | 13.1 |
| C[C@@H](NCc1cc2ccccc2[nH]1)c1cccc2ccccc12 | 41.8 | 83.3 | 36.4 | 171 | 108 | inactive | inactive | inactive | inactive | inactive | 71.9 |
| COc1cccc2c1C(=O)c1c(O)c3c(c(O)c1C2=O)C[C@@](O)(C(=O)CO)C[C@@H]3O[C@H]1C[C@H](N)[C@H](OC2CCCCO2)[C@H](C)O1 (some centres not stated) | 5.43 | 7.89 | 3.44 | 5.53 | 1.87 | inactive | inactive | 1.18 µM (active) | 0.662 µM (active) | 0.166 µM (active) | 7.8 |
| CCCNS(=O)(=O)Nc1ncnc(OCCOc2ncc(Br)cn2)c1-c1ccc(Br)cc1 | 102 | 99.9 | 88.3 | 180 | 117 | inactive | inactive | inactive | inactive | inactive | 82.3 |
